From PubChem
Mdm2-MdmX inh = human Mdm2/MdmX binding inhibition; AID 485346; hit rate 3% among 330,000; inhibition, % at 8 µM; O15151+Q00987; SaOS-2 split-luciferase Mdm2/MdmX complementation, luminescence;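 active = inhibition of at least 50% at 8 µM in the primary screen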
MPTP inh = permeability transition pore inhibition; isolated mouse mitochondria, Ca2+ swelling absorbance, 30 min; inhibition, % at 10 µM; hit rate 1.4% among 360,000; AID 602449;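 active = inhibition of 50% or more, scaled per plate between neutral and stimulator controls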;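 also: 0% = DMSO wells given calcium and 100% = 1 mM EGTA wells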
CSC inhib = cancer stem cell inhibition; cancer stem cell-like cells viability, luminescence; inhibition, % at 7.5 µM; hit rate 1.1% among 300,000; in the data active = inhibition above about 75%; inconclusive = no clear call, values can overlap the other calls; tested in HMLE shEcad cells
Calb FLC = C. albicans growth modulation with fluconazole; C. albicans CaCi-2 (fluconazole-resistant clinical isolate) + fluconazole, Alamar Blue growth, 48 h; hit rate 0.57% among 300,000; growth inhibition, % (test concentration not listed);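 active = growth inhibition above about 58% in most replicates, limit read from the data, passing the limit was not always enough; inconclusive = exactly half the replicates above a set limit; inactive = most replicates below a set limit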;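 also: all wells also contain fluconazole at 8 µg/ml as a sub-toxic cotreatment; 0% = median of DMSO wells and 100% = median of geldanamycin control wells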
SKKanGAS inh = blocks kanamycin growth of S. pyogenes SKKanGAS strain; BacTiter-Glo, 6 h; inhibition, % at 7.5 µM; hit rate 1.3% among 300,000; AID 1662;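 active = mean replicate score, as percent of positive control median, at least 50; inconclusive = mean below 50 but one replicate at or above 50; inactive = mean and every replicate below 50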;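 also: strain carries kanamycin resistance gene driven by streptokinase promoter and grows in 40 µg/ml kanamycin; loss of luminescence reflects streptokinase promoter inhibition or plain growth inhibition; 0% = median of DMSO wells and 100% = positive control at its reference dose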
Beta apoptosis = beta cell apoptosis inhibition; INS-1E cytokine-induced death, ATP luminescence, 48 h; percent of positive-control rescue, neutral wells zero; protection from apoptosis, % (concentration not given with the values); hit rate 0.8% among 300,000; AID 435005;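 active = Every replicate reaches about 75%, or at least half do and their mean reaches it too, limit read from the data; inconclusive = At least half of replicates reach the limit but their mean does not; inactive = Under half of replicates reach the limit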;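 also: 0% = cytokine-treated negative control wells and 100% = positive control rescue; higher means more ATP so stronger rescue from cytokine killing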
Mdm2-MdmX conf = human Mdm2/MdmX binding inhibition, confirmed; shares compounds with Mdm2-MdmX inh; luminescent assay; inhibition, % at 8 µM; hit rate 55% among 10,000; in the data active = inhibition above about 40%
FLuc counter = inhibits full-length luciferase, flagging false Mdm2/MdmX hits | shares compounds with Mdm2-MdmX inh | SaOS-2 full-length luciferase counterscreen, luminescence | inhibition, % at 8 µM | hit rate 77% among 6,200 | AID 504607;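 active = mean inhibition at 8 µM reaching about 37%, which flags the compound as non-specific, limit read from the data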;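 also: p53-null SaOS-2 cells with luciferase driven by a doxycycline-inducible promoter; compound on cells about two nights before reading with doxycycline added after day one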
Starred values were filed as active, the others as inactive; u = inconclusive; x = no result shown. An excerpt weighted towards active compounds, which were near 5.4% of everything screened.

SMILES	Mdm2-MdmX inh	MPTP inh	CSC inhib	Calb FLC	SKKanGAS inh	Beta apoptosis	Mdm2-MdmX conf	FLuc counter
COc1ccc(CNc2cc(C)nc3ccc(OC)cc23)cc1	51.7*	1.2	-5.1	-1.3	-2.5	17.8	27.9	x
CCOc1ccc(C(C)=O)cc1COc1cccnc1[N+](=O)[O-]	57.7*	-1.1	41.5	4.5	-3.8	-6.1	56.8*	45.0*
CCOC(=O)C1=C(C)N=c2s/c(=C/c3cccc([N+](=O)[O-])c3O)c(=O)n2C1c1ccccc1 (configuration not stated)	44.6	31.3	30.0	-3.7	33.5	-0.7	x	x
COC(=O)CSc1ncnc2scc(-c3ccccc3)c12	22.6	-1.3	-7.6	-16.6	4.6	-6.3	x	x
C#C[C@]1(O)CC[C@H]2[C@@H]3[C@H](C)CC4=C(CCC(=O)C4)[C@H]3CC[C@@]21C	20.6	x	-7.4	10.6	3.7	x	x	x
Cc1ccc2nc(N(CCCN(C)C)C(=O)c3ccc4c(c3)CCCC4)sc2c1	50.6*	1.9	-5.8	2.4	8.5	-1.4	23.2	x
Nc1nonc1-n1nnc(C(=O)N/N=C/c2cc(Cl)ccc2O)c1CN1CCCCCC1	68.2*	-0.7	u	101.1*	49.8*	90.8*	55.8*	32.2
C/C(=N/NC(=O)CN(c1ccccc1)S(=O)(=O)c1ccccc1)c1ccccc1O	71.8*	1.9	27.8	1.8	-15.5	109.3*	60.1*	26.8
COc1cccc(NC(=O)CN(C)C(=O)c2ccc3[nH]c4c(c3c2)CC(C)CC4)c1 (configuration not stated)	6.2	0.7	x	x	x	x	x	x
Cc1cccc(CCN2C(Nc3ccccc3)=NC[C@@H]2CC(C)C)c1	47.9	1.7	25.0	x	x	-2.0	x	x
Cc1c(Cc2ccccc2)sc(/N=C/c2ccc3ccccc3c2)c1C(N)=O	x	7.4	48.8	x	x	4.2	x	x
CCOC(=O)Cn1cc(C#N)c2cccc(CC)c21	-9.0	0.7	-13.9	5.7	-3.2	-5.0	x	x
Nc1nc2ccccc2n1/N=C/c1ccc(Br)cc1	-37.9	-0.4	-19.8	4.4	10.3	5.8	x	x
COc1ccc(C(=O)/C=C/C(=O)N(CC(=O)NC2CCCCC2)CC2CCCO2)c(O)c1 (configuration not stated)	59.6*	-3.5	3.8	47.2	-35.9	48.7	29.1	x
CN(CCO)c1cc(Sc2nc3ccccc3s2)c2nonc2c1[N+](=O)[O-]	96.6*	3.0	103.4*	u	67.3*	55.9	97.2*	1.9
CC(C)NC(=O)Nc1cccc(Cl)c1	13.9	1.5	-16.1	-1.4	0.7	-6.5	x	x
CCOC(=O)c1c(C)[nH]c(C(=O)CSc2nnnn2-c2ccc(C)cc2)c1C	65.9*	-2.2	5.3	-1.4	-5.1	1.3	7.8	x
COc1ccc(C(=O)NC(=S)Nc2ccc3oc(=O)ccc3c2)cc1	73.3*	-0.2	x	16.0	0.8	2.9	23.6	84.1*
CC(=O)Oc1ccc(C(=O)Nc2cccc(C(=O)c3cccc(NC(=O)c4ccc(OC(C)=O)cc4)c3)c2)cc1	79.3*	-1.8	27.0	28.9	9.4	3.3	36.9	85.5*
O=C(OCc1cn([C@@H]2CN(CC3CCCCC3)[C@@H](c3ccc(Cl)cc3)C[C@H]2O)nn1)c1ccccc1	x	-0.2	x	x	x	x	x	x
CCOC(=O)C1=C(O)/C(=C/c2cc(OC)c(OC)c(OC)c2)N=C1C	-9.6	-1.6	7.4	-0.8	-1.9	4.8	x	x
O=C(N/N=C/c1cc(Br)cc(Br)c1O)c1cccc(N2CCCC2=O)c1	57.7*	-0.4	10.9	u	87.7*	2.0	50.3*	26.3
COc1ccc(Cc2nnc(NC(=O)c3cccc(F)c3)s2)cc1OC	-9.3	1.0	-5.8	-2.2	1.4	-5.3	x	x
CCN(CC(=O)NC1CCS(=O)(=O)C1)S(=O)(=O)c1ccc(Cl)c(C(F)(F)F)c1 (configuration not stated)	14.2	-0.5	x	x	x	x	x	x
CC(C)C1Oc2ccccc2C(=O)N(CC(=O)c2ccc3c(c2)OCCO3)C1=O (configuration not stated)	-87.2	0.2	-13.4	-1.2	-0.5	3.0	x	x
